Shown are actives, neighbours in structure and some others; about 2.8% of the full set was active somewhere.
CF NFkB inh – inhibitors of cystic fibrosis induced NF-kB; KKLEB NF-kB-GFP reporter, PAF-induced, GFP fluorescence overnight; 0.86% of 360,000 active; inhibition, % at 5 µM;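 active = at least 50% inhibition at 5 µM, scaled per plate between neutral and stimulator controls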;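 also: PAF is a Pseudomonas aeruginosa culture filtrate used as stimulus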
Peg3 promoter – reduces Peg3 promoter-driven luciferase expression in HeLa; HeLa PEG-Prom luciferase reporter, luminescence, overnight; inhibition, % at 20 µM; 1.7% of 360,000 active; AID 588405;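 active = inhibition of at least 50% at 20 µM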
HIF-2a inh – HIF-2a inhibition; 0.72% of 360,000 active; inhibition, % at 18.8 µM; 786-0 RCC cells HIF-2a reporter, luciferase luminescence, overnight;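 active = inhibition of the luminescence signal of 40% or more relative to plate controls, in a single-dose primary screen at 18.75 µM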
KKLEB cytotox – counter-screen for CF NF-kB inhibitors: cytotoxicity; KKLEB CF airway cells viability, ATPlite luminescence, overnight; active compounds read low; cells stimulated with P. aeruginosa culture filtrate; activity change (cytotoxicity), % at 5 µM; 0.36% of 360,000 active;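 active = corrected activity change at or below -50% at 5 µM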
Shn3 3UTR inh – Schnurri-3 reporter inhibition in Clone20 osteoblasts; Clone20 osteoblast Shn3 3'UTR firefly luciferase, 24 h; inhibition, % at 12.5 µM; 0.52% of 360,000 active; AID 588674;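 active = mean inhibition of at least 75% with every replicate also reaching 75%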
TRPM1 prom inh – inhibitors of MITF-driven TRPM1 promoter in melanoma cells | SK-MEL-5 TRPM1 promoter luciferase, 24 h | inhibition, % at 12.5 µM | 0.83% of 330,000 active | AID 488899;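 active = mean inhibition across replicates of 60% or more, whatever share of single replicates reaches that level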
Mdm2-MdmX confirm – confirmation of inhibitors of human Mdm2/MdmX interaction, set 2; AID 504601; SaOS-2 split-luciferase Mdm2/MdmX complementation, luminescence; 99% of 740 active; inhibition, % at 8 µM; shares compounds with HIF-2a inh;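 active = mean inhibition of the luminescence signal across two replicates at or above 26 percent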
Target sequence (O15151 whole entry, looked up): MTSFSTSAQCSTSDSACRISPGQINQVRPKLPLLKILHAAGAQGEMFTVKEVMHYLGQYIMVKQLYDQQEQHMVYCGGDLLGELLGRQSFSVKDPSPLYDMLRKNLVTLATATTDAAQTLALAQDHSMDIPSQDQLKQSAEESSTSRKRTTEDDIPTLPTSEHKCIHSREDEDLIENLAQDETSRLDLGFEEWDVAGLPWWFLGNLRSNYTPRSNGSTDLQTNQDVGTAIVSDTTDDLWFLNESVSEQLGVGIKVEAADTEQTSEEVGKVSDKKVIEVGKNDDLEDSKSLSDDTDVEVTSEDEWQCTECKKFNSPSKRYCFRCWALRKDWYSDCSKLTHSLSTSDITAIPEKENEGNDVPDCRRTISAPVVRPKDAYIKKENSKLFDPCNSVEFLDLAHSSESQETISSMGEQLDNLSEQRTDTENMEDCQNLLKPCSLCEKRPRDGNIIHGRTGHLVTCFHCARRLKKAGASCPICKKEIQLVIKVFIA
Target sequence (Q00987 whole entry, looked up): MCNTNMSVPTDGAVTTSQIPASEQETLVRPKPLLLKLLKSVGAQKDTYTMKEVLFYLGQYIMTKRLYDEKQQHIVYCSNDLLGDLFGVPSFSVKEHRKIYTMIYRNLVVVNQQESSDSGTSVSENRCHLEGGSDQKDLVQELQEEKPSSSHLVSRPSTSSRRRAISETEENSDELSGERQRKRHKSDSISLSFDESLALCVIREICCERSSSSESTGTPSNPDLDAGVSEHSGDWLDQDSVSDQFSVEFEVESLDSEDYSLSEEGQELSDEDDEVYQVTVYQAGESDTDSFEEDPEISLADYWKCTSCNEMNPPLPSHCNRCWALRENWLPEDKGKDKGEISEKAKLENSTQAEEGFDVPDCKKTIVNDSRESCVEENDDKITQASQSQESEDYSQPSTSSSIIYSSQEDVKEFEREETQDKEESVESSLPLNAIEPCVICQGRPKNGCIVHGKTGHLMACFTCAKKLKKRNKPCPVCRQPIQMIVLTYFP
HIF-2a inh conf – HIF-2a inhibition, single concentration confirmation; 56% of 1,800 active; shares compounds with HIF-2a inh; AID 651580; inhibition, % at 18.8 µM; 786-0 RCC cells, HIF-2a luciferase reporter luminescence, overnight;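 active = mean inhibition across four replicates of at least 40 percent at the single tested concentration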
HIF-1a cs – inhibits HIF-1a reporter, a counter-screen for HIF-2a inhibitors; shares compounds with HIF-2a inh; MiaPaCa-2 HIF-1a luciferase reporter, desferoxamine, overnight; inhibition, % at 18.8 µM; 72% of 1,800 active; AID 651589;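 active = mean inhibition of the reporter signal across four replicates at the single tested dose of 50% or more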
Of the large screens only hits and unclear results are named; the others gave an inactive call (follow-up assays come after a bar, where shown); ! = a repeat was not active.

O=C(O)CCSc1nnc(-c2ccc3c(c2)OCO3)o1	HIF-2a inh 92 | HIF-2a inh conf 96 | HIF-1a cs 80
O=C(N[C@@H](Cc1ccccc1)C(=O)NCc1ccc(F)cc1)C1CCNCC1	none
COc1ccc(CCn2c(C)c(C(C)=O)c(C(C)=O)c2C)cc1OC	none
COC(=O)c1cc(=O)n(Cc2ccc3c(c2)OCO3)c(=Nc2ccc(F)c(Cl)c2)s1	Peg3 promoter 57, HIF-2a inh 53 | HIF-2a inh conf inactive | HIF-1a cs 59
COc1ccc(-c2noc(CCC(=O)N3CCN(c4ccccc4F)CC3)n2)cc1	none
Cn1c(/C=C/c2ccc([N+](=O)[O-])o2)nc2ccccc2c1=O	Peg3 promoter 110, HIF-2a inh 75, Shn3 3UTR inh 96, TRPM1 prom inh 85 | Mdm2-MdmX confirm 102 | HIF-2a inh conf inactive | HIF-1a cs 105
COc1ccc(-n2c(=S)[nH]c3cc(C(=O)N4CCN(c5ccccc5)CC4)ccc3c2=O)c(OC)c1	none
O=C(CCl)N=c1sccn1Cc1ccc(Cl)cc1Cl	CF NFkB inh 90, KKLEB cytotox -85 | Mdm2-MdmX confirm 103
O=C(NCc1ccc(F)cc1)c1c2c(nc3ccccc13)CCN(Cc1ccccc1)C2	none
CCOC(=O)C1Nc2ccc(C(F)(F)F)cc2C2c3ccccc3CC12 (stereo not drawn)	none | Mdm2-MdmX confirm 66
Cc1oc(-c2cccc(Cl)c2)nc1CN1CCC(C(=O)NCCCN2CC(C)CC(C)C2)CC1 (stereo not drawn)	Peg3 promoter 92, TRPM1 prom inh 96 | Mdm2-MdmX confirm 103
COc1cccc(-c2coc3cc4oc(=O)c(CCC(=O)O)c(C)c4cc23)c1	HIF-2a inh 40 | HIF-2a inh conf 57 | HIF-1a cs 51
COc1ccc(Cl)cc1N1C(=NC(=O)C2CCCCC2)SC2CS(=O)(=O)CC21 (stereo not drawn)	none
CCOC(=O)Cn1cc(/C=C/[N+](=O)[O-])c2ccccc21	HIF-2a inh 77 | HIF-2a inh conf 60 | HIF-1a cs inactive
Cc1cc(C)n(-c2nc(N(c3ccccc3)c3ccccc3)nc(-n3nc(C)cc3C)n2)n1	CF NFkB inh 64, Peg3 promoter 108, KKLEB cytotox -53, TRPM1 prom inh 71 | Mdm2-MdmX confirm 103
CNc1nc(-c2ccc3c(c2)CCN3C(=O)CC(C)(C)C)c(C)s1	none (no result: TRPM1 prom inh)
COc1cc(N=C2C(=O)N3c4c(cccc42)C(C)=CC3(C)C)cc(OC)c1	none
CCOC(=O)c1nnc(-c2ccccc2)nc1Sc1c(Cl)cccc1Cl	Peg3 promoter 64, HIF-2a inh 63 | HIF-2a inh conf inactive | HIF-1a cs 65
O=C(N/N=C/c1ccccc1)C(=O)N/N=C/c1ccccc1	none
CC(C)n1cnnc1SCC(=O)NC(=O)c1ccccc1	none
CCN1CCN(CCNC(=O)c2ccc(/C=C3/Sc4ccccc4N(Cc4cccc(Cl)c4)C3=O)cc2)CC1	Peg3 promoter 97, TRPM1 prom inh 68 | Mdm2-MdmX confirm 102
CC(C)(C)N(Cc1ccc2c(c1)OCO2)C(=O)/C=C\S(=O)c1ccccc1 (stereo not drawn)	Peg3 promoter 99, HIF-2a inh 69, TRPM1 prom inh 90 | HIF-2a inh conf 54 | HIF-1a cs 80
CN1CCN(Cc2nc3ccccc3c(=O)n2Cc2nc(-c3ccc4ccccc4c3)cs2)CC1	Peg3 promoter 105, HIF-2a inh 62, Shn3 3UTR inh 93!, TRPM1 prom inh 88 | HIF-2a inh conf inactive | HIF-1a cs 106
COc1ccc(C(=O)N2CCN(c3ncnc4c(-c5ccccc5)nsc34)CC2)cc1	none
COc1ccccc1NS(=O)(=O)c1cccc(C(=O)NCc2ccco2)c1	none
COC(=O)c1ccc(COc2ccccc2/C=C(\C#N)C(=O)Nc2c(C)cccc2C)cc1	Peg3 promoter 62, HIF-2a inh 46 | HIF-2a inh conf 45 | HIF-1a cs 82
CC(C)(C)c1ccc(C(=O)NC2CCN(Cc3ccccc3)CC2)cc1	none
O=C(c1cc(COc2ccc3ncccc3c2)on1)N1CCC(O)CC1	none
COc1ccccc1-c1cc(C(F)(F)F)nc(S(=O)(=O)CCCC(=O)NCc2ccc(F)cc2)n1	CF NFkB inh 95, Peg3 promoter 107, HIF-2a inh 80, KKLEB cytotox -88, Shn3 3UTR inh 88, TRPM1 prom inh 90 | Mdm2-MdmX confirm 103 | HIF-2a inh conf 71 | HIF-1a cs 102
O=C(N[C@H]1C/C=C\C[C@H](CC(=O)N(CCO)Cc2ccccc2)C(=O)N[C@@H](c2ccccc2)COC1=O)OCC1c2ccccc2-c2ccccc21	none
COc1ccc(-n2c(SCC(=O)Nc3cc(C)on3)nc3c(c2=O)SC(C)C3)cc1 (stereo not drawn)	none (no result: TRPM1 prom inh)
O=C(/C=C/NCc1cccnc1)c1ccc(-c2ccccc2)cc1	none
CCOC(=O)C1=C(COC(=O)C2(C)CC2(Cl)Cl)NC(=O)NC1c1ccccc1 (stereo not drawn)	none
O=C(C(=Cc1ccccc1)CN1CCCCC1)c1ccccc1	CF NFkB inh 80, Peg3 promoter 103, HIF-2a inh 80, KKLEB cytotox -84, Shn3 3UTR inh 95, TRPM1 prom inh 97 | HIF-2a inh conf 98 | HIF-1a cs 105
CCCCOc1ccc(C)cc1CN(CCO)CCO	none
CC1C/C(=C/c2ccncc2)C(=O)/C(=C/c2ccncc2)C1 (stereo not drawn)	CF NFkB inh 82, Peg3 promoter 104, HIF-2a inh 94, KKLEB cytotox -55, TRPM1 prom inh 106 | Mdm2-MdmX confirm 100
N#C/C(=C\Nc1ccc(Cl)cc1)S(=O)(=O)c1ccccn1	none
O=C(C#Cc1ccccc1)c1cccc([N+](=O)[O-])c1	CF NFkB inh 59, Peg3 promoter 106, HIF-2a inh 46, Shn3 3UTR inh 93, TRPM1 prom inh 102 | HIF-2a inh conf inactive | HIF-1a cs 86
CCN(CC)CCC=C(c1cccs1)c1cccs1	none
CN1CCN(S(=O)(=O)c2ccc(NC(=O)Cc3ccc([N+](=O)[O-])cc3)cc2)CC1	none
